Assay results from PubChem BioAssay (Tox21).
Records with an inconclusive call do not appear. Calls of active or inactive are those of the source. Unless noted, calls follow the shape of the dose curve; as a rule, active = well fitted curve in the direction sought with a large enough effect in the repeat runs; inconclusive = weak or mixed curves; inactive = no such curve, though single readings can be large; an effect the other way counts as inactive or inconclusive.

Columns and labels:
[1] = biological target: Peroxisome proliferator-activated receptor delta (Homo sapiens) (UniProt Q03181); assay: qHTS assay to identify small molecule agonists of the peroxisome proliferator-activated receptor delta (PPARd) signaling pathway (AID 743212; calls by dose curve)
Sequence of Peroxisome proliferator-activated receptor delta (Homo sapiens) (Q03181 whole entry, looked up): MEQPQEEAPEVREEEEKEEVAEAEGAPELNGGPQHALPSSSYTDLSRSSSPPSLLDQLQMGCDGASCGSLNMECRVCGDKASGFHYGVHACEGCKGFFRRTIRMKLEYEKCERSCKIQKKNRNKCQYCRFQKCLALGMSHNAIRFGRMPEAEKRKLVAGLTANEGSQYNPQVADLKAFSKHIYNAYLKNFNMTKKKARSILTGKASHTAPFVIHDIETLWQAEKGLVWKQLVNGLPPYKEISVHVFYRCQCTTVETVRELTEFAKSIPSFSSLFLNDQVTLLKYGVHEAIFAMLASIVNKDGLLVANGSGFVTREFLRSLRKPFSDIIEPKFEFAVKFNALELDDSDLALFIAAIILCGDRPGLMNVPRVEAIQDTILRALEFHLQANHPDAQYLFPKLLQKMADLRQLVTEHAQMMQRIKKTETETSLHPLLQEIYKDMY
How it was run: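 HEK293H PPARd-bla cells; 5 h preincubation 37 C/5% CO2; compound (DMSO) 37 C; LiveBLAzer B/G FRET substrate 2 h RT; fluorescence intensity.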

[2] = qHTS assay to identify small molecule antagonists of the peroxisome proliferator-activated receptor delta (PPARd) signaling pathway - cell viability counter screen (AID 743213); also: nearly all actives have a fitted effect of over 50% in size
How it was run: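 In this counter screen, HEK293H cells carrying a UAS-beta-lactamase reporter are co-treated with test compounds and 300 nM L165041 (final) for 17 h at 37 C; cell viability is quantified by CellTiter-Glo luminescence.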

[3] = biological target: Peroxisome proliferator-activated receptor delta (Homo sapiens) (UniProt Q03181); assay: qHTS assay to identify small molecule antagonists of the peroxisome proliferator-activated receptor delta (PPARd) signaling pathway (AID 743215; active = well fitted inhibition curve with a large enough effect in the signal ratio in the repeat runs, not every such curve was filed as active; the % refers to the signal ratio;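 also: cells stimulated with agonist L165041 at 300 nM final during compound exposure; series mostly up to about 62 µM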)
How it was run: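 Inhibition of L165041-driven (300 nM final) PPARd signaling is scored in HEK293H UAS-bla cells. Exposure lasts 17 h at 37 C; beta-lactamase activity is then read by FRET substrate fluorescence after 2 h at room temperature.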

[4] = qHTS assay to identify small molecule antagonists of the farnesoid-X-receptor (FXR) signaling pathway - cell viability counter screen (AID 743221; active = well fitted cell-killing curve with a large enough effect in the repeat runs, not every such curve was filed as active; also: nearly all actives have a fitted effect of over 50% in size)
How it was run: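 FXR-UAS-bla HEK 293T cells were treated with test compounds plus chenodeoxycholic acid (50 uM final) for 16 h at 37 C. Cell viability in the same wells was then read as CellTiter-Glo luminescence after 30 min at room temperature.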

[5] = biological target: Vitamin D3 receptor (Homo sapiens) (UniProt P11473); assay: qHTS assay to identify small molecule agonists of the vitamin D receptor (VDR) signaling pathway (AID 743222; calls by dose curve)
Sequence of Vitamin D3 receptor (Homo sapiens) (P11473 whole entry, looked up): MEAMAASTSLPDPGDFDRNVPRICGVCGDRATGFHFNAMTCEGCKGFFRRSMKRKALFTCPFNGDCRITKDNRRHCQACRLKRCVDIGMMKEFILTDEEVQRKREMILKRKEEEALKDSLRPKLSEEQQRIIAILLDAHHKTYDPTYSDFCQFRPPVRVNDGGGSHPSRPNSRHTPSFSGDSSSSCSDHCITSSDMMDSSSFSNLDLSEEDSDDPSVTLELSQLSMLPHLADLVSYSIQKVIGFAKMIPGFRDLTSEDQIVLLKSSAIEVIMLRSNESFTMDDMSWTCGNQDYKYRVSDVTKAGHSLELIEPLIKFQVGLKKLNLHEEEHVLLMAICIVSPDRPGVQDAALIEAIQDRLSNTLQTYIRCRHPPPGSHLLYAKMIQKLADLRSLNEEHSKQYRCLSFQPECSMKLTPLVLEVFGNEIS
How it was run: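 Quantitative HTS agonist-mode screen: compounds in DMSO were pin-transferred onto VDR-bla cells and incubated 16 h at 37C, 5% CO2. Reporter activity was detected with LiveBLAzer B/G FRET substrate after 2 h at room temperature.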

[6] = biological target: Vitamin D3 receptor (Homo sapiens) (UniProt P11473); assay: qHTS assay to identify small molecule antagonists of the vitamin D receptor (VDR) signaling pathway (AID 743223; active = well fitted inhibition curve with a large enough effect in the signal ratio in the repeat runs, not every such curve was filed as active; the % refers to the signal ratio)
How it was run: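 VDR-bla cells were plated, incubated 4 h at 37C, then given compound and 1alpha,25-dihydroxyvitamin D3 (3 nM final). After 16 h at 37C, LiveBLAzer B/G FRET substrate was added for 2 h at room temperature and fluorescence read.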

[7] = qHTS assay to identify small molecule agonists of the vitamin D receptor (VDR) signaling pathway - cell viability counter screen (AID 743224); also: series mostly up to about 63 µM; nearly all actives have a fitted effect of over 50% in size
How it was run: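 Viability is measured in the same wells as the VDR-bla reporter assay: after 16 h compound treatment and 2 h substrate loading, CellTiter-Glo is added and luminescence read 30 min later.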

[8] = biological target: Bile acid receptor (Homo sapiens) (UniProt Q96RI1); assay: qHTS assay to identify small molecule agonists of the farnesoid-X-receptor (FXR) signaling pathway (AID 743220; active = well fitted activation curve with a large enough effect in the signal ratio in the repeat runs, not every such curve was filed as active; the % refers to the signal ratio)
Sequence of Bile acid receptor (Homo sapiens) (Q96RI1 whole entry, looked up): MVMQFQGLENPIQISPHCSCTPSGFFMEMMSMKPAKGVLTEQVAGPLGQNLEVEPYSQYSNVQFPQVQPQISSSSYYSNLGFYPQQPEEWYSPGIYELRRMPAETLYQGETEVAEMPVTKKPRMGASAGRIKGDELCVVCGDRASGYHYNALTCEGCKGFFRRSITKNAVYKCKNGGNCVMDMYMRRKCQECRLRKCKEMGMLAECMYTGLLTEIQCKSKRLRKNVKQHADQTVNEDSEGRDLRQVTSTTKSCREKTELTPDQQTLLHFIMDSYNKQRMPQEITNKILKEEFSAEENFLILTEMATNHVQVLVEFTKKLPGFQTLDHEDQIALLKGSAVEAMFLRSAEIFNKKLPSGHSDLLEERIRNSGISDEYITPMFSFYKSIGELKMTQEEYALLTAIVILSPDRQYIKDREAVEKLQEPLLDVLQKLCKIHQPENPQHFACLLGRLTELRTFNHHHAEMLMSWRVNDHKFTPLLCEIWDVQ
How it was run: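 Beta-lactamase reporter under UAS control in GeneBLAzer FXR HEK 293T cells (5000/well) measured with LiveBLAzer FRET substrate after 2 h at room temperature. Compound exposure lasted 16 h at 37C.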

[9] = qHTS assay to identify small molecule agonists of the farnesoid-X-receptor (FXR) signaling pathway - cell viability counter screen (AID 743218); also: nearly all actives have a fitted effect of over 45% in size
How it was run: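 Cytotoxicity counter-screen run in parallel, same wells: FXR-UAS-bla HEK 293T cells dosed 16 h at 37 C, viability read by CellTiter-Glo luminescence after 30 min at room temperature.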

[10] = biological target: Bile acid receptor (Homo sapiens) (UniProt Q96RI1); assay: qHTS assay to identify small molecule antagonists of the farnesoid-X-receptor (FXR) signaling pathway (AID 743217; active = well fitted inhibition curve with a large enough effect in the signal ratio in the repeat runs, not every such curve was filed as active; the % refers to the signal ratio)
How it was run: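 Antagonist mode against 50 uM (final) chenodeoxycholic acid stimulation in FXR-bla HEK 293T cells, 16 h at 37 °C. Inhibition detected as reduced beta-lactamase activity via LiveBLAzer B/G FRET fluorescence after 2 h at room temperature.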

Measured: Potency

CC1CCCO1 (stereo unspecified)
inactive: [1] | [2] | [3] | [4] | [5] | [6]

O=C(c1ccccc1)C1CCC1
inactive: [1] | [2] | [4] | [5] | [7]

Cc1ccc2nc(N)[nH]c(=O)c2c1Sc1ccncc1
inactive: [1] | [2] | [3] | [8] | [4] | [5] | [6]

CC(C)N(C)C
inactive: [1] | [2] | [3] | [4] | [6] | [7]

CCN(CC)C(=O)/C(C#N)=C/c1cc(O)c(O)c([N+](=O)[O-])c1
inactive: [1] | [2] | [9] | [4]

CC1CCC(C(C)CS)CC1S (stereo unspecified)
inactive: [1] | [2] | [3] | [9] | [5] | [7]

Nc1ccc(NC(=O)c2ccc(N)cc2)cc1
inactive: [1] | [2] | [3] | [9] | [7]

Nc1ccc(F)cc1
inactive: [1] | [2] | [4] | [5] | [6] | [7]

[Cl][Nd]([Cl])[Cl]
inactive: [1] | [2] | [9] | [4] | [5] | [7]

O=C(NS(=O)(=O)/C=C/c1ccccc1)c1ccc(F)cc1Cl
inactive: [1] | [2] | [3] | [4] | [7]

CC(C)(C)C1(CCc2ccc(Cl)cc2)CO1 (stereo unspecified)
inactive: [1] | [2] | [10] | [9] | [8] | [4] | [5] | [7]

Cc1ccc(S(=O)(=O)NC(=O)NC2CCCCC2)cc1
inactive: [1] | [2] | [3] | [4] | [7]

COc1ccc(-n2nc(C(F)F)cc2-c2ccc(S(C)=O)cc2)cc1 (stereo unspecified)
inactive: [1] | [2] | [7]

CC[C@H]1OC(=O)[C@H](C)[C@@H](O[C@H]2C[C@@](C)(OC)[C@@H](O)[C@H](C)O2)[C@H](C)[C@@H](O[C@@H]2O[C@H](C)C[C@H](N(C)C)[C@H]2O)[C@](C)(O)C[C@@H](C)/C(=N\OCOCCOC)[C@H](C)[C@@H](O)[C@]1(C)O
inactive: [1] | [2] | [10] | [8] | [5] | [6] | [7]

COc1cc(C(C)=O)ccc1OCCCN1CCC(c2noc3cc(F)ccc23)CC1
inactive: [1] | [2] | [9] | [7]

Cc1ccc2c(c1[N+](=O)[O-])C(=O)c1ccccc1C2=O
inactive: [1] | [2] | [3] | [8] | [4] | [5] | [7]

CCSC(=O)N(CC)CC
inactive: [1] | [2] | [3] | [9] | [5] | [6] | [7]

CCCCOCCOC(=O)c1cccnc1
inactive: [1] | [2] | [3] | [4]

CN=C(N)NC(=O)Nc1c(C)cccc1C
inactive: [1] | [2] | [3] | [4] | [5] | [6] | [7]

CCOC(=O)c1ccc(NC(=O)CN2CCCCC2)cc1
inactive: [1] | [2] | [3] | [4] | [5] | [6]

Cc1cccc2sc(N)nc12
inactive: [1] | [2] | [3] | [4] | [5] | [7]

COc1cc(OC)c2ccc(=O)oc2c1
inactive: [1] | [2] | [4] | [7]

O=C(c1ccccc1)c1ccc(O)cc1
inactive: [1] | [3] | [10] | [8] | [4] | [5] | [7]

CCN(CC)CC(=O)Nc1c(C)cccc1C(=O)OC
inactive: [1] | [2] | [3] | [4] | [5] | [7]

Nc1ccc(S(=O)(=O)NCc2ccccc2)cc1
inactive: [1] | [3] | [10] | [9] | [8] | [4] | [5]

CC(=O)N[C@@H](Cc1ccc(O)cc1)C(=O)O
inactive: [1] | [2] | [3] | [4] | [5] | [7]

CCN(CC)CCOC(=O)C(c1ccccc1)c1ccccc1
inactive: [1] | [3] | [10] | [9] | [8] | [5] | [7]

CCCCCCC(CO)CCCC (stereo unspecified)
inactive: [1] | [2] | [3] | [4] | [5] | [6] | [7]

FC(F)(F)C(F)(F)C(F)(F)C(F)(F)CCI
inactive: [1] | [2] | [3] | [5] | [6]

CC(CCc1ccc(O)cc1)NCCc1ccc(O)c(O)c1 (stereo unspecified)
inactive: [1] | [3] | [10] | [9] | [8] | [4] | [7]

CCCCOC(=O)CCCCC(=O)OCCCC
inactive: [1] | [2] | [3] | [9] | [5] | [7]

CC1C(C)(C)C2=C(C(=O)CCC2)C1(C)C (stereo unspecified)
inactive: [2] | [3] | [9] | [4] | [5] | [6] | [7]

CC[C@@H](CO)NCCN[C@@H](CC)CO
inactive: [1] | [9] | [4]

CC(=O)NNC(C)=O
inactive: [2] | [3] | [10] | [8] | [5] | [6] | [7]

Oc1ccc2c(c1)Cc1ccccc1-2
inactive: [2] | [3] | [9] | [4]

CCC(=O)OCc1ccc(OC)cc1
inactive: [2] | [3] | [10] | [9] | [8] | [4] | [5] | [6]
